Pf growth 96h = P. falciparum growth inhibition at 96 hour, primary screen for plastid delayed-death inhibitors; 320,000 tested, 6.9% active; P. falciparum luciferase reporter growth, 96 h; AID 504834; Potency, µM (titrated, usually from 28.7 µM), inactives show top-dose activity change, negative = inhibition, actives largely listed as inhibitors; also: % is scaled to controls: 0 for no effect and ±100 for the full control effect
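Compounds incubated with erythrocytes infected by luciferase-expressing P. falciparum (2% hematocrit, 0.05% parasitemia final) for 96 hours, 37 C in 5% CO2. Growth inhibition scored as decreased luciferase luminescence.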
Sm TGR block = inhibitors of Schistosoma mansoni thioredoxin glutathione reductase. purified TGR, DTNB reduction, TNB absorbance 405 nm. Potency, µM (highest dose often 114 µM), inactives show top-dose activity change, negative = inhibition, hits mostly inhibitors. Q962Y6. AID 485364. 360,000 tested, 3% active; also: % is scaled to controls: 0 for no effect and ±100 for the full control effect; nearly all actives have a fitted effect of over 60% in size
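Kinetic colorimetric format: TGR-catalysed, NADPH-driven DTNB reduction monitored via TNB absorbance. Enzyme dispensed at 20 nM; compound exposure 15 min at room temperature before reaction start.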
SARS PLpro yeast = inhibitors of SARS-CoV papain-like protease in yeast | S. cerevisiae expressing SARS-CoV PLpro, growth rescue | Potency, µM (top dose mostly 32.9 µM), for inactives: at the top dose activity, positive = growth rescue, hits mostly activators | 330,000 tested, 0.19% active | AID 485353; calls by dose curve; also: 0% is about no effect; nearly all actives have a fitted effect of over 55% in size
Pf growth 48h = inhibits P. falciparum growth in the first generation, 48 h; 310,000 tested, 5.9% active; AID 504832; Potency, µM (series often up to 28.7 µM), for the others: top-dose activity change, negative = inhibition, actives largely listed as inhibitors; P. falciparum luciferase growth in erythrocytes, 48 h; also: % is scaled to controls: 0 for no effect and ±100 for the full control effect
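Cell-based growth assay: transgenic P. falciparum expressing firefly luciferase, cultured in red cells within RPMI 1640 containing 0.5% w/v Albumax, 24 mM bicarbonate and gentamycin. A drop in luciferase activity indicates inhibition.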
The depositor's hits bear a star. An excerpt weighted towards active compounds, which were near 12% of everything screened. Unless noted, calls follow the shape of the dose curve; as a rule, active = well fitted curve in the direction sought with a large enough effect; inconclusive = small, poorly fitted or top-dose-only effect, or another doubt; inactive = no such curve, though single readings can be large; an effect the other way counts as inactive or inconclusive. Potency is read from the fitted curve at half-maximal effect.

O=C(Cc1cccc(C(F)(F)F)c1)NCC(=O)Nc1cc(Cl)ccc1Cl was read as Pf growth 96h 25%, Sm TGR block -14%, SARS PLpro yeast -1% and Pf growth 48h 6%.
`O=C(c1ccc(Br)cc1)N(Cc1ccco1)c1ccccn1` gave Sm TGR block -5%.
`N#Cc1cn(-c2ccccc2)nc1-c1ccco1` gave Pf growth 96h 68%, Sm TGR block 45µM*, SARS PLpro yeast -12% and Pf growth 48h 107%.
For Cc1ccc(NC(=O)C2CCN(S(=O)(=O)c3cccc4nonc34)CC2)c(Cl)c1 the results were Sm TGR block 2%.
For CC[n+]1c(/C=C/c2ccc(OC)c(OC)c2)ccc2ccccc21 the results were Pf growth 96h -19%, Sm TGR block -34%, SARS PLpro yeast -7% and Pf growth 48h 1µM*.
For O=C(Cn1cccn1)N1CCCC(N2CCN(c3ccccc3F)CC2)C1 (centres undefined) the results were Pf growth 96h 3.7µM*, Sm TGR block 0%, SARS PLpro yeast 4% and Pf growth 48h 27%.
`CCCOc1ccc(-c2nc(SCc3ccccc3)[nH]c(=O)c2C#N)cc1OC` gave Pf growth 96h 2%, Sm TGR block -15%, SARS PLpro yeast 1% and Pf growth 48h inconclusive.
`Cc1ccc(S(=O)(=O)NNC(=S)NC(=O)c2ccc([N+](=O)[O-])cc2)cc1` gave Pf growth 96h 68%, Sm TGR block 7.9µM*, SARS PLpro yeast 10% and Pf growth 48h 7%.
COc1cccc(C(=O)Nc2ccccc2-c2ccccc2)c1 was read as Pf growth 96h -7%, Sm TGR block -4%, SARS PLpro yeast 0% and Pf growth 48h inconclusive.
COc1ccc(/C=C/C(=O)OCCC(C)C)cc1 was read as Pf growth 96h 13µM* and Pf growth 48h 24%.
For COc1ccc(C)cc1N(CC(=O)N1CCCCCC1)S(=O)(=O)c1ccccc1 the results were Pf growth 96h 48%, Sm TGR block -2%, SARS PLpro yeast 0% and Pf growth 48h inconclusive.
CC(=O)c1ccc(C(=O)N2CCc3c([nH]c4ccccc34)C2c2cccc(C)n2)s1 (centres undefined) was read as Pf growth 96h 13µM*, Sm TGR block -6%, SARS PLpro yeast -1% and Pf growth 48h inconclusive.
For COc1ccc(-c2nc3n(n2)C(c2ccccc2OC)C(C(=O)Nc2cccnc2)=C(C)N3)cc1 (centres undefined) the results were Sm TGR block 3%.
O=C(CSc1nc2ccccc2o1)Nc1ccc(N2CCOCC2)c(Cl)c1 was read as Sm TGR block -1%, SARS PLpro yeast -14% and Pf growth 48h 136%.
COc1ccc(S(=O)(=O)N(C)C)cc1NCC(=O)Nc1cccc(C#N)c1 was read as Pf growth 96h 12µM*, Sm TGR block -16%, SARS PLpro yeast 0% and Pf growth 48h inconclusive.
O=C(Oc1ccc(N(C(=O)c2ccncc2)S(=O)(=O)c2ccc(Cl)cc2)cc1)c1ccncc1 was read as Pf growth 96h 2.6µM*, Sm TGR block 18µM*, SARS PLpro yeast -1% and Pf growth 48h 10%.
For NC(=O)c1cn(-c2ccccc2)nc1-c1cccnc1 the results were Pf growth 96h 18%, Sm TGR block -14%, SARS PLpro yeast -5% and Pf growth 48h 14%.
Screening Cc1cc(C)c(C)c(S(=O)(=O)N2CCN(C(=O)C3CSC4(C)CCC(=O)N34)CC2)c1C (centres undefined) returned Pf growth 96h inconclusive, Sm TGR block -1%, SARS PLpro yeast 1% and Pf growth 48h 10µM*.
`CC(C)c1ccc(N2C(=O)NC(=O)/C(=C/C=C/c3ccco3)C2=O)cc1` gave Pf growth 96h 79%, Sm TGR block inconclusive, SARS PLpro yeast -17% and Pf growth 48h 15%.
Screening COCCn1nnnc1C(c1cc2c(C)cc(C)cc2[nH]c1=O)N1CCCCCC1 (centres undefined) returned Pf growth 96h 7%, Sm TGR block 13µM*, SARS PLpro yeast -4% and Pf growth 48h 12µM*.
`CCCCOc1ccc(CNC(=O)c2ccc(NC(=O)N3CCSc4ncccc43)cc2)cc1` gave Sm TGR block 2%.
Screening COc1ccccc1-n1cnc2cc(C(=O)N3CCOCC3)ccc21 returned Pf growth 96h 9.3µM*, Sm TGR block 1%, SARS PLpro yeast 4% and Pf growth 48h 10%.

Source: PubChem
